Measurements taken from PubChem BioAssay AID1159580 (chemical genetic matrix, 2015).
Out of some 5,500 compounds screened, about 2,000 (36%) were called active. About 18% were inconclusive and are not listed. No stated cut-off is given here; in the data, active means normalized growth mostly below about 0.91 (no sharp cut-off); inconclusive means no clear call, values can overlap the other calls; inactive means mostly above about 0.92. The list shows a part of the results.

Experiment: chemical genetic growth profiling, strain panel (AID 1159580);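 further: tested at 20 µM; growth read once vehicle control cultures reached saturation at 30 °C; 1 = growth at the plate median or of vehicle wells; lower values mean less growth of the strain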
Conditions: growth OD

Measured: normalized growth

CC(=O)OCC(=O)[C@@]1(O)CCC2C3C[C@H](C)C4=CC(=O)C=CC4(C)C3[C@@H](O)CC21C (some centres not stated)
inactive: S. cerevisiae deletion strains, locus YJR075W, strain HOC1, hits give low values 1.01 | S. cerevisiae deletion strains, locus YKL009W, strain mrt4, hits give low values 1.01 | S. cerevisiae deletion strains, locus YKL068W, hits give low values 1.02 | S. cerevisiae deletion strains, locus YKL085W, strain MDH1 (second series), hits give low values 0.995 | S. cerevisiae deletion strains, locus YKL085W, strain MDH1, hits give low values 0.995 | S. cerevisiae deletion strains, locus YKL160W, strain elf1, hits give low values 1.03 | S. cerevisiae deletion strains, locus YKL190W, strain CNB1, hits give low values 1 | S. cerevisiae deletion strains, locus YKR001C, strain vps1, hits give low values 0.997 | S. cerevisiae deletion strains, locus YKR026C, strain gcn3, hits give low values 1.01 | S. cerevisiae deletion strains, locus YKR091W, strain srl3, hits give low values 1.01 | S. cerevisiae deletion strains, locus YLL001W, strain dnm1, hits give low values 0.999 | S. cerevisiae deletion strains, locus YLL026W, hits give low values 1.01 | S. cerevisiae deletion strains, locus YLL041C, strain sdh2, hits give low values 1.01 | S. cerevisiae deletion strains, locus YLR027C, strain aat2, hits give low values 1.01 | S. cerevisiae deletion strains, locus YLR039C, strain RIC1, hits give low values 1.02 | S. cerevisiae deletion strains, locus YLR058C, strain SHM2, hits give low values 1.01 | S. cerevisiae deletion strains, locus YLR102C, strain apc9, hits give low values 1.01 | S. cerevisiae deletion strains, locus YLR113W, strain HOG1, hits give low values 1.02 | S. cerevisiae deletion strains, locus YLR221C, strain rsa3, hits give low values 0.997 | S. cerevisiae deletion strains, locus YLR258W, strain gsy2, hits give low values 1.03 | S. cerevisiae deletion strains, locus YLR262C, strain YPT6 (second series), hits give low values 1.03 | S. cerevisiae deletion strains, locus YLR262C, strain YPT6, hits give low values 1.01 | S. cerevisiae deletion strains, locus YLR268W, strain sec22, hits give low values 0.987 | S. cerevisiae deletion strains, locus YLR320W, strain mms22, hits give low values 1.01 | S. cerevisiae deletion strains, locus YLR330W, strain CHS5, hits give low values 1.01 | S. cerevisiae deletion strains, locus YLR342W, strain FKS1 (second series), hits give low values 1.03 | S. cerevisiae deletion strains, locus YLR342W, strain FKS1, hits give low values 1.02 | S. cerevisiae deletion strains, locus YLR357W, strain rsc2, hits give low values 1.03 | S. cerevisiae deletion strains, locus YLR370C, strain arc18, hits give low values 1.01 | S. cerevisiae deletion strains, locus YLR371W, strain rom2, hits give low values 1 | S. cerevisiae deletion strains, locus YLR384C, strain iki3, hits give low values 0.999 | S. cerevisiae deletion strains, locus YLR418C, strain cdc73, hits give low values 0.974 | S. cerevisiae deletion strains, locus YML016C, strain PPZ1, hits give low values 1 | S. cerevisiae deletion strains, locus YML032C, strain rad52, hits give low values 1.02 | S. cerevisiae deletion strains, locus YML120C, strain ndi1, hits give low values 1.02 | S. cerevisiae deletion strains, locus YML124C, strain tub3, hits give low values 1 | S. cerevisiae deletion strains, locus YMR058W, strain fet3, hits give low values 1.02 | S. cerevisiae deletion strains, locus YMR078C, strain ctf18, hits give low values 1 | S. cerevisiae deletion strains, locus YMR125W, strain sto1, hits give low values 1.04 | S. cerevisiae deletion strains, locus YMR129W, hits give low values 1.01 | S. cerevisiae deletion strains, locus YMR205C, strain PFK2, hits give low values 1.02 | S. cerevisiae deletion strains, locus YMR223W, strain ubp8, hits give low values 1.01 | S. cerevisiae deletion strains, locus YMR231W, strain pep5, hits give low values 1.02 | S. cerevisiae deletion strains, locus YMR263W, strain SAP30, hits give low values 1 | S. cerevisiae deletion strains, locus YMR307W, strain GAS1, hits give low values 1.03 | S. cerevisiae deletion strains, locus YNL067W, strain RPL9B, hits give low values 0.996 | S. cerevisiae deletion strains, locus YNL071W, strain lat1, hits give low values 1.01 | S. cerevisiae deletion strains, locus YNL128W, strain TEP1, hits give low values 1.01 | S. cerevisiae deletion strains, locus YNL153C, strain GIM3, hits give low values 0.998 | S. cerevisiae deletion strains, locus YNL183C, strain NPR1, hits give low values 0.962 | S. cerevisiae deletion strains, locus YNL209W, strain ssb2, hits give low values 1 | S. cerevisiae deletion strains, locus YNL233W, strain BNI4, hits give low values 1.01 | S. cerevisiae deletion strains, locus YNL248C, strain rpa49, hits give low values 1.02 | S. cerevisiae deletion strains, locus YNL250W, strain rad50, hits give low values 1 | S. cerevisiae deletion strains, locus YNL271C, strain bni1, hits give low values 1 | S. cerevisiae deletion strains, locus YNL298W, strain CLA4, hits give low values 1.01 | S. cerevisiae deletion strains, locus YNL307C, strain MCK1, hits give low values 1.01 | S. cerevisiae deletion strains, locus YNL322C, strain KRE1 (second series), hits give low values 1 | S. cerevisiae deletion strains, locus YNL322C, strain KRE1, hits give low values 1 | S. cerevisiae deletion strains, locus YNR049C, strain mso1, hits give low values 1.02 | S. cerevisiae deletion strains, locus YNR052C, strain pop2, hits give low values 1 | S. cerevisiae deletion strains, locus YOL006C, strain TOP1, hits give low values 1.01 | S. cerevisiae deletion strains, locus YOL012C, strain htz1 1.08 | S. cerevisiae deletion strains, locus YOL147C, strain pex11, hits give low values 1 | S. cerevisiae deletion strains, locus YOR001W, strain rrp6, hits give low values 0.988 | S. cerevisiae deletion strains, locus YOR061W, strain CKA2, hits give low values 1 | S. cerevisiae deletion strains, locus YOR069W, strain VPS5, hits give low values 1.01 | S. cerevisiae deletion strains, locus YOR070C, strain gyp1, hits give low values 1.02 | S. cerevisiae deletion strains, locus YOR080W, strain dia2, hits give low values 1.06 | S. cerevisiae deletion strains, locus YOR083W, strain WHI5, hits give low values 1.02 | S. cerevisiae deletion strains, locus YOR106W, strain vam3, hits give low values 1.01 | S. cerevisiae deletion strains, locus YOR136W, strain idh2, hits give low values 1.01 | S. cerevisiae deletion strains, locus YOR144C, strain elg1, hits give low values 1.01 | S. cerevisiae deletion strains, locus YOR184W, strain ser1, hits give low values 1.01 | S. cerevisiae deletion strains, locus YOR231W, strain MKK1, hits give low values 1.02 | S. cerevisiae deletion strains, locus YOR265W, strain rbl2, hits give low values 1.01 | S. cerevisiae deletion strains, locus YOR270C, strain vph1, hits give low values 0.982 | S. cerevisiae deletion strains, locus YOR290C, strain snf2, hits give low values 1.03 | S. cerevisiae deletion strains, locus YOR316C, strain cot1, hits give low values 1 | S. cerevisiae deletion strains, locus YPL051W, strain arl3, hits give low values 1.03 | S. cerevisiae deletion strains, locus YPL055C, strain LGE1, hits give low values 0.999 | S. cerevisiae deletion strains, locus YPL078C, strain atp4, hits give low values 1.03 | S. cerevisiae deletion strains, locus YPL106C, strain sse1, hits give low values 1.04 | S. cerevisiae deletion strains, locus YPL240C, strain hsp82, hits give low values 0.994 | S. cerevisiae deletion strains, locus YPL241C, strain CIN2, hits give low values 1.01 | S. cerevisiae deletion strains, locus YPL256C, strain CLN2, hits give low values 1.01 | S. cerevisiae deletion strains, locus YPR119W, strain clb2, hits give low values 1.01 | S. cerevisiae deletion strains, locus YPR141C, strain kar3, hits give low values 1.01 | S. cerevisiae deletion strains, locus YPR163C, strain tif3, hits give low values 1.01 | S. cerevisiae deletion strains, locus YPR167C, strain met16, hits give low values 0.995 | S. cerevisiae deletion strains, strain wtn01, hits give low values 1.01 | S. cerevisiae strains, strain wild type, hits give low values 1
